Inconclusive results are not listed. Calls of active or inactive are those of the source. How the source made its calls, unless noted: active means hit-call score of the fitted dose curve at least 0.9, where 1 is the maximum; inactive means score below 0.9.
Columns and labels:
[1] = target: Hypoxia-inducible factor 1-alpha (Homo sapiens) (UniProt Q16665); experiment: ATG_HIF1a_CIS: Attagene CIS-FACTORIAL HepG2 Assay for human Hypoxia Inducible Factor 1 (HIF1A) (AID 2282951); settings: HepG2 Attagene cis-factorial HIF1a reporter transcription; actives raise or lower the signal
Chain of Hypoxia-inducible factor 1-alpha (Homo sapiens) (Q16665 whole entry, looked up): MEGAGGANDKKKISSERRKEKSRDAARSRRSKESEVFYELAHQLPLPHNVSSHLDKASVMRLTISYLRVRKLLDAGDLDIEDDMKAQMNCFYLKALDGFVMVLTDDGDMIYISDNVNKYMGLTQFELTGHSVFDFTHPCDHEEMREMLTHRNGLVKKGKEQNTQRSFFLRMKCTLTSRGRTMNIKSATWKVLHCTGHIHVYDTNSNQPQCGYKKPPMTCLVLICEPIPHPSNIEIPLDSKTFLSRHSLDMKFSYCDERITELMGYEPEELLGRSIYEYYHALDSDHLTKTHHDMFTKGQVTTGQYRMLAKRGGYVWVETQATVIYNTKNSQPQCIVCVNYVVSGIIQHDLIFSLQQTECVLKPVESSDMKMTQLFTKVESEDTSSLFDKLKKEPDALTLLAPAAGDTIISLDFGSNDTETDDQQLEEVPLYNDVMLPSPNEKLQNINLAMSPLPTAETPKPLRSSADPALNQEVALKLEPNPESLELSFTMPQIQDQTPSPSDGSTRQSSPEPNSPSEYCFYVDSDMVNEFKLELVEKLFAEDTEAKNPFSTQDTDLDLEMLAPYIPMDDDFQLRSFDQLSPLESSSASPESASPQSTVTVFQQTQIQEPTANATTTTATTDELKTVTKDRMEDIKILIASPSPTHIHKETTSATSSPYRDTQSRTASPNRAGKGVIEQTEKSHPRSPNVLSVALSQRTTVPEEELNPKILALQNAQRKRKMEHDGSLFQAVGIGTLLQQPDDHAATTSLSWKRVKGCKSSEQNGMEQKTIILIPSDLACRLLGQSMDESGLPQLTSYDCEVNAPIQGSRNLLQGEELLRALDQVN
Procedure, shortened: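 HepG2 cells transiently transfected with multiple cis-regulated reporter transcription units measure endogenous transcription factor activity. After 24 h exposure, reporter mRNA is quantified by RT-PCR with 6-FAM labelling, HpaI digestion and capillary electrophoresis. Bidirectional fitting against DMSO.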

[2] = target: Hepatocyte nuclear factor 6 (Homo sapiens) (UniProt Q9UBC0); experiment: ATG_HNF6_CIS: Attagene CIS-FACTORIAL HepG2 Assay for human Hepatocyte Nuclear Factor 6 (HNF6) (AID 2282952); settings: HepG2 Attagene cis-factorial HNF6 reporter transcription; actives raise or lower the signal
Chain of Hepatocyte nuclear factor 6 (Homo sapiens) (Q9UBC0 whole entry, looked up, the tested form may be a part): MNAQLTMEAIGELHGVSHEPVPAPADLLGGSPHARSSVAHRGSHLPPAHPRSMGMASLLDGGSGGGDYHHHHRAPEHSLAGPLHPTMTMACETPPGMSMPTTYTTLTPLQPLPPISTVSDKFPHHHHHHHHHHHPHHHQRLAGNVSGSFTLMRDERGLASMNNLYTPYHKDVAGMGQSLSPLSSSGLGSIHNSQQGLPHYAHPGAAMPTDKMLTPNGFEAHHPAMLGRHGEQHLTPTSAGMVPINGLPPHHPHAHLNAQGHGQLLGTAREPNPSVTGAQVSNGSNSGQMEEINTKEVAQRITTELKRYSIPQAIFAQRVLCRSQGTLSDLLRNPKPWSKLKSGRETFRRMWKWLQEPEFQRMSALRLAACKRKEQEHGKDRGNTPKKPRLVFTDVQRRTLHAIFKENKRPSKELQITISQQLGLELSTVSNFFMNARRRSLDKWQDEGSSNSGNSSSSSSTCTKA
Procedure, shortened: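 Reporter mRNA induction or loss in HepG2 after 24 h exposure; transient cis-MRTU transfection; fragments quantified by capillary electrophoresis; bidirectional analysis, DMSO as negative control.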

[3] = target: Heat shock factor protein 1 (Homo sapiens) (UniProt Q00613); experiment: ATG_HSE_CIS: Attagene CIS-FACTORIAL HepG2 Assay for human Heat Shock Transcription Factor 1 (HSE) (AID 2282953); settings: HepG2 HSE cis-reporter, Attagene RNA transcription; actives raise or lower the signal
Chain of Heat shock factor protein 1 (Homo sapiens) (Q00613 whole entry, looked up): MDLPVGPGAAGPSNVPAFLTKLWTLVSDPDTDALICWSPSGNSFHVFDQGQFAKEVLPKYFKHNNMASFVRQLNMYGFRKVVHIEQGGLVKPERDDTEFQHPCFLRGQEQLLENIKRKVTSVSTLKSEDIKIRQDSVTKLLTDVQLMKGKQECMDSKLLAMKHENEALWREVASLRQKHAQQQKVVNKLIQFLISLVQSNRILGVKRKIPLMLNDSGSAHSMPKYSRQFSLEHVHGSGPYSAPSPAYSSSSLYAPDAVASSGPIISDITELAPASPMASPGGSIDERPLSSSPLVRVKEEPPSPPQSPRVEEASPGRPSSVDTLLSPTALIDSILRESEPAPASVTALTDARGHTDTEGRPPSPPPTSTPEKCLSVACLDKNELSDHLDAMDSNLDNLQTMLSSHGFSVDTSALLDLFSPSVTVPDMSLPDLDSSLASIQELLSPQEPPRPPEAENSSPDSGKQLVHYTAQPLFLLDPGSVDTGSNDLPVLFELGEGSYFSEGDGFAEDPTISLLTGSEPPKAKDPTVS
Procedure, shortened: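 Reporter mRNA induction in HepG2 is measured 24 h after dosing, using transiently transfected multiplexed cis-regulated reporter units. Signal comes from capillary electrophoresis of labelled RT-PCR products, with DMSO as negative control.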

[4] = ATG_PBREM_CIS: Attagene CIS-FACTORIAL HepG2 Assay for human Phenobarbital-responsive Enhancer Module (PBREM) (AID 2282955); settings: HepG2 PBREM cis-reporter, Attagene multiplexed transcription; actives raise or lower the signal
Procedure, shortened: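 HepG2 cells transiently transfected with multiple cis-regulated reporter units measure endogenous transcription factor activity; 24 h compound exposure. Reporter mRNA quantified by RT-PCR, fluorescent labelling, HpaI digestion and capillary electrophoresis; bidirectional fit versus DMSO.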

[5] = target: Paired box protein Pax-6 (Homo sapiens) (UniProt P26367); experiment: ATG_Pax6_CIS: Attagene CIS-FACTORIAL HepG2 Assay for human Paired Box 6 (PAX6) (AID 2282956); settings: HepG2 CIS-FACTORIAL PAX6 reporter transcription, RNA readout; actives raise or lower the signal
Chain of Paired box protein Pax-6 (Homo sapiens) (P26367 whole entry, looked up): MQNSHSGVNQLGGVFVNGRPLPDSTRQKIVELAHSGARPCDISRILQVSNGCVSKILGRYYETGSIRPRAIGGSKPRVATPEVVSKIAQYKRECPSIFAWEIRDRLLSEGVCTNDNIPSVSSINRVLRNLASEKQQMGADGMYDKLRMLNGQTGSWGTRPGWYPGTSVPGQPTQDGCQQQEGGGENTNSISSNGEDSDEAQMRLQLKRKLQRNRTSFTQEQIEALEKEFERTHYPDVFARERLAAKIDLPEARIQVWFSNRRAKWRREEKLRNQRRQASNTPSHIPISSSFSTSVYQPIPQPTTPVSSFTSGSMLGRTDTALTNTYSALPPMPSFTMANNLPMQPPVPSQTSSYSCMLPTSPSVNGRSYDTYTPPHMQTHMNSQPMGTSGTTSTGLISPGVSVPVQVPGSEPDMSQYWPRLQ
Procedure, shortened: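 After twenty-four hours of chemical exposure, transfected HepG2 cells are harvested for RNA. Cis-promoter reporter transcripts are amplified, fluorescently labelled and sized by capillary electrophoresis, with gain and loss of signal scored against DMSO.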

[6] = ATG_PXRE_CIS: Attagene CIS-FACTORIAL HepG2 Assay for human Pregnane X Receptor Element (PXRE) (AID 2282957); settings: HepG2 Attagene CIS-FACTORIAL PXRE reporter, mRNA; actives raise or lower the signal
Procedure, shortened: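 Transiently transfected HepG2 cells were dosed and incubated for 24 h. RNA was then isolated, DNase-treated, reverse-transcribed and reporter sequences amplified. Labeled, HpaI-digested fragments were quantified by capillary electrophoresis against DMSO.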

[7] = ATG_PPRE_CIS: Attagene CIS-FACTORIAL HepG2 Assay for human Peroxisome Proliferator-activated Response Element (PPRE) (AID 2282958); settings: HepG2 PPRE cis-element reporter, Attagene transcription factor profiling; actives raise or lower the signal
Procedure, shortened: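 HepG2 cells are transiently transfected with multiplexed cis-promoter reporter units to report endogenous PPAR activity. After 24 h dosing, reporter mRNA is read by RT-PCR and capillary electrophoresis. Fitting is bidirectional against DMSO.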

[8] = ATG_RORE_CIS: Attagene CIS-FACTORIAL HepG2 Assay for human RAR-related Orphan Receptor Element (RORE) (AID 2282959); settings: HepG2 Attagene cis-factorial RORE reporter, mRNA; actives raise or lower the signal
Procedure, shortened: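 HepG2 cells carrying transiently transfected cis-regulated reporter units; RORE-driven reporter mRNA quantified 24 h post-dosing by RT-PCR, 6-FAM primer extension, HpaI digestion and capillary electrophoresis. Bidirectional fit versus DMSO.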

[9] = ATG_Sox_CIS: Attagene CIS-FACTORIAL HepG2 Assay for human SRY-box transcription factor (SOX) (AID 2282960); settings: HepG2 Attagene cis-factorial SOX reporter, mRNA; actives raise or lower the signal
Procedure, shortened: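 HepG2 cells transiently transfected with multiple cis-regulated reporter units, then dosed for 24 h. Reporter mRNA quantified by RT-PCR, fluorescent labelling, HpaI digestion and capillary electrophoresis; bidirectional fit versus DMSO.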

[10] = target: Transcription factor Sp1 (Homo sapiens) (UniProt P08047); experiment: ATG_Sp1_CIS: Attagene CIS-FACTORIAL HepG2 Assay for human Specificity Protein 1 (Sp1) (AID 2282961); settings: HepG2 Sp1 cis-reporter transcription, actives raise or lower the signal
Chain of Transcription factor Sp1 (Homo sapiens) (P08047 whole entry, looked up): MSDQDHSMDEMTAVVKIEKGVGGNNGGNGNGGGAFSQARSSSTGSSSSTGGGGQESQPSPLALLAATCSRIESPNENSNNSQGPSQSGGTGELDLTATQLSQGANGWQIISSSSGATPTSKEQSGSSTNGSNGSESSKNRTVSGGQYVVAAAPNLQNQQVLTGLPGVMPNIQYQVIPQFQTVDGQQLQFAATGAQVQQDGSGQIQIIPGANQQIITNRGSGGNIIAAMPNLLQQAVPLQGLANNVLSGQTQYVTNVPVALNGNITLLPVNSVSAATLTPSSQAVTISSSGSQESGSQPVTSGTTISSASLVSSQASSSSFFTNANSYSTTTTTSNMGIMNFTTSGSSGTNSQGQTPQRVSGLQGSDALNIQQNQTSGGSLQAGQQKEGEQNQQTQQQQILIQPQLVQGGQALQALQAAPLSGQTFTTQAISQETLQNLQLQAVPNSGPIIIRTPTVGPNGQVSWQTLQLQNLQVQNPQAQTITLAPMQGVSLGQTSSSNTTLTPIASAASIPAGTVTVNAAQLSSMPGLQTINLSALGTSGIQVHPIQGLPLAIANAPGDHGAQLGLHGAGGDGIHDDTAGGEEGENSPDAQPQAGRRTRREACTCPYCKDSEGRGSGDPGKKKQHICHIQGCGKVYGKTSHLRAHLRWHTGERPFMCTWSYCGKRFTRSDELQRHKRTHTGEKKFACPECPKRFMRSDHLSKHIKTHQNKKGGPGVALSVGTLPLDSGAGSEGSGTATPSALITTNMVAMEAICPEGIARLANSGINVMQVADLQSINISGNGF
Procedure, shortened: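 HepG2 cells transiently transfected with multiplexed cis-regulated reporter constructs, chemical exposure 24 h. Reporter mRNA quantified by RT-PCR with capillary electrophoresis; bidirectional fit relative to DMSO.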

[11] = ATG_SREBP_CIS: Attagene CIS-FACTORIAL HepG2 Assay for human Sterol Regulatory Element Binding (SREBP) (AID 2282962); settings: HepG2 Attagene cis-factorial SREBP reporter, mRNA; actives raise or lower the signal
Procedure, shortened: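 Twenty-four hours after chemical dosing of transfected HepG2 cultures, reporter RNA was converted to cDNA, amplified, end-labelled with 6-FAM and resolved by capillary electrophoresis. Responses were fitted relative to DMSO.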

[12] = target: Signal transducer and activator of transcription 3 (Homo sapiens) (UniProt P40763); experiment: ATG_STAT3_CIS: Attagene CIS-FACTORIAL HepG2 Assay for human Signal Transducer and Activator of Transcription 3 (STAT3) (AID 2282963); settings: HepG2, Attagene cis-factorial STAT3 reporter transcription; actives raise or lower the signal
Chain of Signal transducer and activator of transcription 3 (Homo sapiens) (P40763 whole entry, looked up): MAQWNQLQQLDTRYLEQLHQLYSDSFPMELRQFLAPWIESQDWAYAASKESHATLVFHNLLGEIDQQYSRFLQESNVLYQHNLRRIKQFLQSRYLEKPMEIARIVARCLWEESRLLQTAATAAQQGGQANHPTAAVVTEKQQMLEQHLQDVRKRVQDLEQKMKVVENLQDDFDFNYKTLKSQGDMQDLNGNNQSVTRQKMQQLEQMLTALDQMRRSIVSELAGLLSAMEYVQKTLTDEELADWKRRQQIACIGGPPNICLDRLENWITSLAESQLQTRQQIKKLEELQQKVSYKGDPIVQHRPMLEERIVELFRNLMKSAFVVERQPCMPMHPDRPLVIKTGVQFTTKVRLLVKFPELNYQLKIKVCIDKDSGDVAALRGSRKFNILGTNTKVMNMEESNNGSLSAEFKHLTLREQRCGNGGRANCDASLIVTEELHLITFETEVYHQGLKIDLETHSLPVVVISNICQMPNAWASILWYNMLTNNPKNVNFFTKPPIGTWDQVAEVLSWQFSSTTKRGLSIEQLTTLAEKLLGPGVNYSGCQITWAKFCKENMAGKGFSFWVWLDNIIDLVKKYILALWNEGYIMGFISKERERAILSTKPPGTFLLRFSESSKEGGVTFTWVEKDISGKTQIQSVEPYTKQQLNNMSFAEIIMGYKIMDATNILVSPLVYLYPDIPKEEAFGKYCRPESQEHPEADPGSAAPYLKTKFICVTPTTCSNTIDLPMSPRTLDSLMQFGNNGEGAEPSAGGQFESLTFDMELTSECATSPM
Procedure, shortened: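 HepG2 cells transiently transfected with cis-element-driven multiple reporter transcription units; after 24 h chemical exposure, reporter mRNA measured by RT-PCR, 6-FAM primer-extension labelling, HpaI digestion and capillary electrophoresis. Bidirectional fitting versus DMSO baseline.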

[13] = ATG_TA_CIS: Attagene CIS-FACTORIAL HepG2 Assay for human TA Basal Promoter (AID 2282964); settings: HepG2 Attagene CIS-factorial TA basal promoter reporter; actives raise or lower the signal
Procedure, shortened: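 Cis-factorial format in HepG2: reporters report endogenous factors, not chimeric Gal4 fusions. After 24 h treatment, reporter transcripts were measured by RT-PCR-capillary electrophoresis fluorescence, analysed bidirectionally versus DMSO.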

[14] = ATG_TCF_b_cat_CIS: Attagene CIS-FACTORIAL HepG2 Assay for human T-Cell-Factor with beta-catenin (TCF/b-cat) (AID 2282965); settings: HepG2 TCF/beta-catenin cis-reporter transcription, actives raise or lower the signal
Procedure, shortened: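 HepG2 cells transiently transfected with multiple cis-promoter-regulated reporter transcription units, so endogenous transcription factor activity is measured. Reporter mRNA read 24 hours after dosing by RT-PCR, fluorescent labelling and capillary electrophoresis; bidirectional fitting against DMSO.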

[15] = ATG_TAL_CIS: Attagene CIS-FACTORIAL HepG2 Assay for human TAL Basal Promoter (AID 2282966); settings: HepG2 Attagene cis-factorial TAL promoter reporter; actives raise or lower the signal;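 further: background control endpoint measuring basal TAL promoter reporter mRNA not a specific factor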
Procedure, shortened: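 Readout: reporter mRNA, fluorescence by CE. System: HepG2, transient multi-reporter transfection, endogenous TF activity. Exposure: 24 h. Analysis: bidirectional, DMSO-normalized; background control.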

[16] = ATG_TGFb_CIS: Attagene CIS-FACTORIAL HepG2 Assay for human Transforming Growth Factor (TGF) (AID 2282967); settings: HepG2 Attagene CIS TGFb reporter, mRNA transcription; actives raise or lower the signal
Procedure, shortened: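 Multiplexed cis-reporter HepG2 system, 24 h treatment; mRNA induction read by fluorescence after RT-PCR and CE; DMSO negative control, bidirectional curve fitting.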

[17] = ATG_VDRE_CIS: Attagene CIS-FACTORIAL HepG2 Assay for human Vitamin D Receptor Element (VDRE) (AID 2282968); settings: HepG2 VDRE cis-reporter transcription, actives raise or lower the signal
Procedure, shortened: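 HepG2 cells transiently transfected with cis-element reporter units, dosed 24 h; reporter mRNA measured by RT-PCR, 6-FAM labeling, HpaI digestion and capillary electrophoresis. Activity fitted bidirectionally against DMSO baseline.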

[18] = target: Nuclear receptor subfamily 1 group I member 3 (Homo sapiens) (UniProt Q14994); experiment: ATG_CAR_TRANS: Attagene TRANS-FACTORIAL HepG2 Assay for human Constitutive Androstane Receptor (CAR) (AID 2282969; active means hit-call score of the fitted dose curve at least 0.9, where 1 is the maximum;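 further: activators raise reporter mRNA above DMSO so AC50 marks induction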); settings: HepG2 Attagene TRANS-FACTORIAL CAR reporter
Chain of Nuclear receptor subfamily 1 group I member 3 (Homo sapiens) (Q14994 whole entry, looked up, the tested form may be a part): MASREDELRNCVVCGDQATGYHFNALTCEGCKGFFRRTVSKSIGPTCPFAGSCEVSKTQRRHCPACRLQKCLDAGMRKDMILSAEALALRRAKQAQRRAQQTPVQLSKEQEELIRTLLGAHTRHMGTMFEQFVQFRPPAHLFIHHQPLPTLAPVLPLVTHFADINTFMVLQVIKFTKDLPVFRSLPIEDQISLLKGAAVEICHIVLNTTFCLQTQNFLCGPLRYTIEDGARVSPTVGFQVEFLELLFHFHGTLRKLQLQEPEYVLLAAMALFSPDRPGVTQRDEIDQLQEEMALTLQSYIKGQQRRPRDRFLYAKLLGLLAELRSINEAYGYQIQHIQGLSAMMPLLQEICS
Procedure, shortened: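 HepG2 cells transiently transfected with multiplexed GAL4-UAS reporter units expressing chimeric NR-Gal4 proteins; compound exposure 24 h. Reporter mRNA measured by RT-PCR, 6-FAM labelling, HpaI digestion and capillary electrophoresis; gain-of-signal fitted against DMSO baseline.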

[19] = target: Estrogen receptor (Homo sapiens) (UniProt P03372); experiment: ATG_ERa_TRANS: Attagene TRANS-FACTORIAL HepG2 Assay for human Estrogen Receptor alpha (ERa) (AID 2282970; active means hit-call score of the fitted dose curve at least 0.9, where 1 is the maximum); settings: HepG2 Attagene TRANS ERa GAL4 reporter, mRNA
Chain of Estrogen receptor (Homo sapiens) (P03372 whole entry, looked up, the tested form may be a part): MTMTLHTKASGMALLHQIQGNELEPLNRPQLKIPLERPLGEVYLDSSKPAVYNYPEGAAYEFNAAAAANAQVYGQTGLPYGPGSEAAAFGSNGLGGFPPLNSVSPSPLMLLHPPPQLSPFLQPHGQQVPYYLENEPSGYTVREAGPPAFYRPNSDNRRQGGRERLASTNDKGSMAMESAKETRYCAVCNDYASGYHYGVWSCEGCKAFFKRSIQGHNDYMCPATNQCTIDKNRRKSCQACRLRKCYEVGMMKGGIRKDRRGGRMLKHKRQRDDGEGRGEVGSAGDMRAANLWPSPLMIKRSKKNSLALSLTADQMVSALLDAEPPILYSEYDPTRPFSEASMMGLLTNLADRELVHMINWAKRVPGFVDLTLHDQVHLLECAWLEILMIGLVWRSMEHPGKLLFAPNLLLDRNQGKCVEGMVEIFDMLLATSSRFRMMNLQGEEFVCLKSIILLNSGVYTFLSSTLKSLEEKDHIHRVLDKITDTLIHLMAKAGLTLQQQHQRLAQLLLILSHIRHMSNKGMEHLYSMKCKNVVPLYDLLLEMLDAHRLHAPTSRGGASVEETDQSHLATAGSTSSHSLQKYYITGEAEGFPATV
Procedure, shortened: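 Transactivation via ERa-Gal4 chimera in HepG2; 24 hour incubation; reporter mRNA detected by fluorescence RT-PCR and capillary electrophoresis.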

[20] = ATG_MRE_CIS: Attagene CIS-FACTORIAL HepG2 Assay for human Metal Responsive Element (MRE) (AID 2282954); settings: HepG2 MRE cis-reporter transcription, Attagene multiplex; actives raise or lower the signal
Procedure, shortened: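 HepG2 cells transiently transfected with multiple cis-element reporter units measure endogenous MTF1-driven transcription. After 24 h compound exposure, reporter mRNA is quantified by RT-PCR with 6-FAM labelling, HpaI digestion and capillary electrophoresis; bidirectional fits versus DMSO.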

C[As+](C)(C)CC(=O)[O-]
outcome [1]: inactive
outcome [2]: inactive
outcome [3]: inactive
outcome [4]: inactive
outcome [5]: inactive
outcome [6]: inactive
outcome [7]: inactive
outcome [8]: inactive
outcome [9]: inactive
outcome [10]: inactive
outcome [11]: inactive
outcome [12]: inactive
outcome [13]: inactive
outcome [14]: inactive
outcome [15]: inactive
outcome [16]: inactive
outcome [17]: inactive

CCCCCCCCCCCCN(C)C
outcome [1]: inactive
outcome [2]: inactive
AC50 [3]: 56.1 µM (active)
outcome [4]: inactive
outcome [5]: inactive
AC50 [6]: 58.6 µM (active)
outcome [7]: inactive
outcome [8]: inactive
outcome [9]: inactive
AC50 [10]: 53.2 µM (active)
AC50 [11]: 49 µM (active)
outcome [12]: inactive
outcome [13]: inactive
AC50 [14]: 48.4 µM (active)
AC50 [15]: 51.4 µM (active)
outcome [16]: inactive
AC50 [17]: 33.4 µM (active)

O=C1C=CC(=O)c2ccccc21
outcome [1]: inactive
outcome [2]: inactive
outcome [3]: inactive
outcome [4]: inactive
outcome [5]: inactive
outcome [6]: inactive
outcome [7]: inactive
outcome [8]: inactive
outcome [9]: inactive
outcome [10]: inactive
outcome [11]: inactive
outcome [12]: inactive
outcome [13]: inactive
outcome [14]: inactive
outcome [15]: inactive
outcome [16]: inactive
outcome [17]: inactive
outcome [18]: inactive
AC50 [19]: 11.1 µM (active)

BrCC(Br)c1ccccc1 (stereo unspecified)
outcome [1]: inactive
outcome [2]: inactive
outcome [3]: inactive
outcome [20]: inactive
outcome [5]: inactive
AC50 [6]: 27.3 µM (active)
outcome [7]: inactive
outcome [8]: inactive
outcome [9]: inactive
outcome [10]: inactive
outcome [11]: inactive
outcome [12]: inactive
outcome [13]: inactive
outcome [14]: inactive
outcome [15]: inactive
outcome [16]: inactive
outcome [17]: inactive

CCCCCCCCCCBr
outcome [1]: inactive
outcome [2]: inactive
outcome [3]: inactive
outcome [20]: inactive
outcome [5]: inactive
AC50 [6]: 27.7 µM (active)
outcome [7]: inactive
outcome [8]: inactive
outcome [9]: inactive
outcome [10]: inactive
outcome [11]: inactive
outcome [13]: inactive
outcome [14]: inactive
outcome [15]: inactive
outcome [16]: inactive
AC50 [19]: 33.3 µM (active)

c1ccc(-c2cccc(-c3ccccc3)c2)cc1
outcome [1]: inactive
outcome [2]: inactive
outcome [3]: inactive
outcome [20]: inactive
outcome [5]: inactive
AC50 [6]: 11.3 µM (active)
outcome [8]: inactive
outcome [9]: inactive
outcome [10]: inactive
outcome [11]: inactive
outcome [12]: inactive
outcome [13]: inactive
outcome [14]: inactive
outcome [15]: inactive
AC50 [16]: 56.6 µM (active)
AC50 [19]: 27.3 µM (active)

Nc1nc(=S)[nH][nH]1
outcome [1]: inactive
outcome [2]: inactive
outcome [3]: inactive
outcome [20]: inactive
outcome [6]: inactive
outcome [7]: inactive
outcome [8]: inactive
outcome [9]: inactive
outcome [10]: inactive
outcome [11]: inactive
outcome [12]: inactive
outcome [13]: inactive
outcome [14]: inactive
outcome [15]: inactive
outcome [16]: inactive

CN(C)C(=S)S
outcome [1]: inactive
outcome [2]: inactive
outcome [3]: inactive
outcome [20]: inactive
outcome [5]: inactive
AC50 [6]: 26.3 µM (active)
outcome [9]: inactive
outcome [10]: inactive
outcome [11]: inactive
outcome [12]: inactive
outcome [13]: inactive
outcome [14]: inactive
outcome [15]: inactive
outcome [16]: inactive
